Inconclusive results are not listed. Calls of active or inactive are those of the source. Unless noted, calls follow the shape of the dose curve; as a rule, active = well fitted curve in the direction sought with a large enough effect in the repeat runs; inconclusive = weak or mixed curves; inactive = no such curve, though single readings can be large; an effect the other way counts as inactive or inconclusive.
How the values were obtained:
[1] = qHTS assay to identify aromatase inhibitors - cell viability counter screen (AID 743084);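 also: cells stimulated with testosterone during compound exposure; nearly all actives have a fitted effect of over 55% in size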; also: potency is read from the fitted curve at half-maximal effect
[2] = qHTS assay to identify small molecule antagonists of the peroxisome proliferator-activated receptor gamma (PPARg) signaling pathway - cell viability counter screen (AID 743194); conditions: Potency: co-treated with 50 nM rosiglitazone; also: nearly all actives have a fitted effect of over 55% in size; also: potency is read from the fitted curve at half-maximal effect
Summary of the method: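 Cytotoxicity counter screen in PPARg-bla HEK293H cells, same wells as reporter assay. Compounds plus 50 nM rosiglitazone (final) for 17 h at 37 C, then viability read by CellTiter-Glo luminescence.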

[3] = qHTS assay for small molecule agonists of the antioxidant response element (ARE) signaling pathway (AID 743202; active = well fitted activation curve with a large enough effect in the signal ratio in the repeat runs, not every such curve was filed as active; the % refers to the signal ratio; also: potency is read from the fitted curve at half-maximal effect)
Summary of the method: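 HepG2 ARE-bla reporter line, 2,000 cells/well; 5 h preincubation 37 C/5% CO2; compound (DMSO) 16 h 37 C; B/G FRET substrate 2 h RT; fluorescence intensity.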

[4] = qHTS assay for small molecule activators of the heat shock response signaling pathway - cell viability counter screen (AID 743209); also: nearly all actives have a fitted effect of over 50% in size
Summary of the method: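 Compounds dissolved in DMSO were added to overnight-plated HSE-bla HeLa cells and left 5 h at 37 C. Cell viability was quantified by luminescence using CellTiter-Glo.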

[5] = qHTS assay to identify small molecule agonists of the farnesoid-X-receptor (FXR) signaling pathway - cell viability counter screen (AID 743218); also: nearly all actives have a fitted effect of over 45% in size; also: potency is read from the fitted curve at half-maximal effect
Summary of the method: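 Quantitative HTS counter screen measuring ATP-based viability via CellTiter-Glo luminescence in HEK 293T cells carrying a UAS-driven beta-lactamase reporter, after 16 h compound exposure at 37 C.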

[6] = target: Peroxisome proliferator-activated receptor gamma (Homo sapiens) (UniProt P37231); test: qHTS assay to identify small molecule antagonists of the peroxisome proliferator-activated receptor gamma (PPARg) signaling pathway (AID 743191; calls by dose curve; also: nearly all actives have a fitted effect of over 30% in size; also: potency is read from the fitted curve at half-maximal effect)
Summary of the method: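 GeneBLAzer PPARg UAS-bla HEK293H cells, 5 h post-plating, exposed to compounds 17 h at 37C. LiveBLAzer B/G FRET substrate added for 1 h at room temperature; beta-lactamase reporter read by fluorescence intensity.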

[7] = qHTS assay for small molecule agonists of the antioxidant response element (ARE) signaling pathway - cell viability counter screen (AID 743203; calls by dose curve; also: nearly all actives have a fitted effect of over 55% in size; also: potency is read from the fitted curve at half-maximal effect)
Summary of the method: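 ATP content via CellTiter-Glo luminescence served as the viability measure. Cells: ARE-bla HepG2, 2,000 per well. Exposure: 16 hrs, 37C/5% CO2.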

[8] = qHTS assay for small molecule activators of the heat shock response signaling pathway (AID 743210; active = well fitted activation curve with a large enough effect in the signal ratio in the repeat runs, with a control signal flat, not every such curve was filed as active; the % refers to the signal ratio;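 also: HeLa cells with beta-lactamase reporter driven by heat shock elements; series mostly up to about 63 µM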)
Summary of the method: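 Beta-lactamase reporter read-out: FRET substrate fluorescence after 2.5 h at RT, following 5 h compound treatment at 37 C of HeLa cells carrying HSE-driven bla reporter; quantitative HTS format.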

[9] = qHTS assay to identify small molecule agonists of the peroxisome proliferator-activated receptor delta (PPARd) signaling pathway - cell viability counter screen (AID 743211); also: nearly all actives have a fitted effect of over 55% in size; also: potency is read from the fitted curve at half-maximal effect
Summary of the method: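 Tox21 library compounds, delivered in DMSO, were incubated 17 h with PPARd-bla HEK293H cells; cytotoxicity was taken from CellTiter-Glo luminescence read 30 min after reagent addition.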

[10] = qHTS assay to identify small molecule antagonists of the peroxisome proliferator-activated receptor delta (PPARd) signaling pathway - cell viability counter screen (AID 743213); also: nearly all actives have a fitted effect of over 50% in size
Summary of the method: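 HEK293H cells with the PPARd UAS-bla reporter, co-treated 17 h at 37 C with compounds and L165041 (300 nM final), were lysed with CellTiter-Glo. Luminescence indicated viable cell content.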

[11] = target: Bile acid receptor (Homo sapiens) (UniProt Q96RI1); test: qHTS assay to identify small molecule antagonists of the farnesoid-X-receptor (FXR) signaling pathway (AID 743217; active = well fitted inhibition curve with a large enough effect in the signal ratio in the repeat runs, not every such curve was filed as active; the % refers to the signal ratio)
Summary of the method: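 Test compounds are pin-transferred onto FXR-bla HEK 293T cells, then chenodeoxycholic acid is added at 50 uM final. After 16 h at 37 °C, LiveBLAzer B/G substrate is applied for 2 h at room temperature and fluorescence read.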

[12] = target: Bile acid receptor (Homo sapiens) (UniProt Q96RI1); test: qHTS assay to identify small molecule agonists of the farnesoid-X-receptor (FXR) signaling pathway (AID 743220; active = well fitted activation curve with a large enough effect in the signal ratio in the repeat runs, not every such curve was filed as active; the % refers to the signal ratio)
Summary of the method: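 FXR-UAS-bla HEK 293T cells carrying a UAS-driven beta-lactamase reporter were plated for 5 h at 37C/5% CO2, then exposed to DMSO-dissolved Tox21 10K compounds for 16 h at 37C. A LiveBLAzer B/G FRET substrate was loaded for 2 h at room temperature before fluorescence reading.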

[13] = target: Vitamin D3 receptor (Homo sapiens) (UniProt P11473); test: qHTS assay to identify small molecule agonists of the vitamin D receptor (VDR) signaling pathway (AID 743222; calls by dose curve)
Summary of the method: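 Tox21 cell reporter format: VDR-bla line, 16 h compound exposure in 5% CO2 at 37C, then fluorescence intensity after 2 h with LiveBLAzer B/G FRET substrate.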

[14] = target: Vitamin D3 receptor (Homo sapiens) (UniProt P11473); test: qHTS assay to identify small molecule antagonists of the vitamin D receptor (VDR) signaling pathway (AID 743223; active = well fitted inhibition curve with a large enough effect in the signal ratio in the repeat runs, not every such curve was filed as active; the % refers to the signal ratio)
Summary of the method: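 Quantitative HTS in VDR-bla reporter cells stimulated with 1alpha,25-dihydroxyvitamin D3, 3 nM final. Compound exposure 16 h, 37C, 5% CO2. Read-out: beta-lactamase FRET substrate fluorescence, 2 h RT.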

[15] = target: Aryl hydrocarbon receptor (Homo sapiens) (UniProt P35869); test: qHTS assay to identify small molecule that activate the aryl hydrocarbon receptor (AhR) signaling pathway (AID 743085);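 also: HG2L7.5c1 human HepG2 liver cells with stably integrated DRE-driven firefly reporter; series mostly up to about 70 µM; nearly all actives have a fitted effect of over 15% in size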
Summary of the method: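 A multiplexed format paired cell viability (CellTiter-Fluor fluorescence) with AhR-dependent luciferase output (ONE-Glo luminescence) in the same wells of HepG2 DRE-luc cells after 24 h compound exposure at 37C.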

[16] = qHTS assay to identify small molecule that activate the aryl hydrocarbon receptor (AhR) signaling pathway - cell viability counter screen (AID 743086); also: nearly all actives have a fitted effect of over 45% in size; also: potency is read from the fitted curve at half-maximal effect
Summary of the method: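 HepG2-AhR-luc (HG2L7.5c1) cells, 4000/well, treated 24 h at 37 C with compound; viability measured as CellTiter-Fluor fluorescence after 30 min in the same wells as the luciferase read.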

[17] = target: Peroxisome proliferator-activated receptor gamma (Homo sapiens) (UniProt P37231); test: qHTS assay to identify small molecule agonists of the peroxisome proliferator-activated receptor gamma (PPARg) signaling pathway (AID 743094; active = well fitted activation curve with a large enough effect in the signal ratio in the repeat runs, not every such curve was filed as active; the % refers to the signal ratio)
Summary of the method: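 Agonism was assessed in a beta-lactamase reporter system, HEK293H cells with a stably integrated UAS-bla construct under PPARg control; the 17 h treatment at 37C preceded a 1 h room-temperature FRET substrate read.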

[18] = qHTS assay to identify small molecule antagonists of the farnesoid-X-receptor (FXR) signaling pathway - cell viability counter screen (AID 743221; active = well fitted cell-killing curve with a large enough effect in the repeat runs, not every such curve was filed as active; also: nearly all actives have a fitted effect of over 50% in size)
Summary of the method: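 Cytotoxicity is taken from ATP luminescence (CellTiter-Glo, 30 min, room temperature) in FXR-bla HEK 293T cells previously incubated 16 h at 37 C with compound and chenodeoxycholic acid at 50 uM final.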

[19] = target: Peroxisome proliferator-activated receptor delta (Homo sapiens) (UniProt Q03181); test: qHTS assay to identify small molecule agonists of the peroxisome proliferator-activated receptor delta (PPARd) signaling pathway (AID 743212; calls by dose curve)
Summary of the method: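 Read-out: beta-lactamase FRET fluorescence after 2 h room-temperature incubation with LiveBLAzer B/G substrate. Cells were HEK293H carrying a UAS-bla reporter for PPARd, treated at 37 C with DMSO-dissolved compounds.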

[20] = target: Peroxisome proliferator-activated receptor delta (Homo sapiens) (UniProt Q03181); test: qHTS assay to identify small molecule antagonists of the peroxisome proliferator-activated receptor delta (PPARd) signaling pathway (AID 743215; active = well fitted inhibition curve with a large enough effect in the signal ratio in the repeat runs, not every such curve was filed as active; the % refers to the signal ratio;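 also: cells stimulated with agonist L165041 at 300 nM final during compound exposure; series mostly up to about 62 µM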)
Summary of the method: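 Here, a reporter line (HEK293H, beta-lactamase under a UAS) measures PPARd signaling. Compounds are tested against agonist L165041 at 300 nM final concentration over 17 h at 37 C, with fluorescence read after substrate.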

Measured: Potency

Sequence of Bile acid receptor (Homo sapiens) (Q96RI1 whole entry, looked up): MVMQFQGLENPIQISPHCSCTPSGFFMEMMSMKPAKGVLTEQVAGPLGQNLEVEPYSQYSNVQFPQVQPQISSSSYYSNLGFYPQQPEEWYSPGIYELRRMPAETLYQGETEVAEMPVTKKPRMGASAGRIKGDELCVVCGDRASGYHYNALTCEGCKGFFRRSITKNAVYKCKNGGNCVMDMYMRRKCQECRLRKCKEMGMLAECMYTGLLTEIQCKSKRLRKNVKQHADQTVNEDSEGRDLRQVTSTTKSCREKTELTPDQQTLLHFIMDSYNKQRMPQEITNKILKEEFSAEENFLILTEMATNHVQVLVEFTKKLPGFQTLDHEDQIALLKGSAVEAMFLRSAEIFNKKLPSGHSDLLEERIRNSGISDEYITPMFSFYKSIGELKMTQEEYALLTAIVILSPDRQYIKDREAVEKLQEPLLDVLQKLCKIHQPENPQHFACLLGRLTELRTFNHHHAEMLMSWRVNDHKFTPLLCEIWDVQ
Sequence of Vitamin D3 receptor (Homo sapiens) (P11473 whole entry, looked up): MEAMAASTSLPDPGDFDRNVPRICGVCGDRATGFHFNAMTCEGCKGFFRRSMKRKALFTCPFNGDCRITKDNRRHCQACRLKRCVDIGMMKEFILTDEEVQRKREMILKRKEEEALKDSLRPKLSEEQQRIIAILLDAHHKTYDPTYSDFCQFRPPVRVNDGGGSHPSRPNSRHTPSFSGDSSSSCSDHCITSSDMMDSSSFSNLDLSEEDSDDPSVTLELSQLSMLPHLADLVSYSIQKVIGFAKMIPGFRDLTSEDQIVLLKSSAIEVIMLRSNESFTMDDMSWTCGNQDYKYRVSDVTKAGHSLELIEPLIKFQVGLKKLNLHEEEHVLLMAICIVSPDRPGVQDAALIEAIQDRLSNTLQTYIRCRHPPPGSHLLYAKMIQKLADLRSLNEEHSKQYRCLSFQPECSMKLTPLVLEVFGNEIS
Sequence of Peroxisome proliferator-activated receptor gamma (Homo sapiens) (P37231 whole entry, looked up): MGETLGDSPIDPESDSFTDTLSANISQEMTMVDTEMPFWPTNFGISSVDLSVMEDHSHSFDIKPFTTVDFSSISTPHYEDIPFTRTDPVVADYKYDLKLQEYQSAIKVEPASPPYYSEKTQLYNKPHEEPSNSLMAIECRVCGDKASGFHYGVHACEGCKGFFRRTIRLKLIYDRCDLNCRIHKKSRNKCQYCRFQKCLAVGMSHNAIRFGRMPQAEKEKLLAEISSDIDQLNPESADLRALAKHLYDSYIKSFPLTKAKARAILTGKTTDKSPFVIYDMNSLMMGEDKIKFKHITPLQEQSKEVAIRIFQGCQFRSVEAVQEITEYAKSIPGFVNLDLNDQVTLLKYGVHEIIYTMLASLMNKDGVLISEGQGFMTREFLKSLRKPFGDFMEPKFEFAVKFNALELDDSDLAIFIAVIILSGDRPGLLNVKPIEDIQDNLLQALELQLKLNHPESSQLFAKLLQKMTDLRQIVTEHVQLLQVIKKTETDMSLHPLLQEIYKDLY
Sequence of Peroxisome proliferator-activated receptor delta (Homo sapiens) (Q03181 whole entry, looked up): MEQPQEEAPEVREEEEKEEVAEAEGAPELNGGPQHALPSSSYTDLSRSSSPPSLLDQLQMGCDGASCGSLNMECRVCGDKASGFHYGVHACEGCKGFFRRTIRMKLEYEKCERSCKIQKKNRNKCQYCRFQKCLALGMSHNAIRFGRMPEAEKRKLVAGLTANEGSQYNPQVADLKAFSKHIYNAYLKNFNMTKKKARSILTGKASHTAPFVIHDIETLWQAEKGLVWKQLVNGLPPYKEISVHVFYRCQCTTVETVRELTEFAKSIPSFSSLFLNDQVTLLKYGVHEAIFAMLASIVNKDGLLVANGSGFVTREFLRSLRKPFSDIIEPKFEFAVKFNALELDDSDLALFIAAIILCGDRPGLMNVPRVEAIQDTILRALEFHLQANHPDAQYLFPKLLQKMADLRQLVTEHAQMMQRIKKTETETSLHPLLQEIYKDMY
Sequence of Aryl hydrocarbon receptor (Homo sapiens) (P35869 whole entry, looked up): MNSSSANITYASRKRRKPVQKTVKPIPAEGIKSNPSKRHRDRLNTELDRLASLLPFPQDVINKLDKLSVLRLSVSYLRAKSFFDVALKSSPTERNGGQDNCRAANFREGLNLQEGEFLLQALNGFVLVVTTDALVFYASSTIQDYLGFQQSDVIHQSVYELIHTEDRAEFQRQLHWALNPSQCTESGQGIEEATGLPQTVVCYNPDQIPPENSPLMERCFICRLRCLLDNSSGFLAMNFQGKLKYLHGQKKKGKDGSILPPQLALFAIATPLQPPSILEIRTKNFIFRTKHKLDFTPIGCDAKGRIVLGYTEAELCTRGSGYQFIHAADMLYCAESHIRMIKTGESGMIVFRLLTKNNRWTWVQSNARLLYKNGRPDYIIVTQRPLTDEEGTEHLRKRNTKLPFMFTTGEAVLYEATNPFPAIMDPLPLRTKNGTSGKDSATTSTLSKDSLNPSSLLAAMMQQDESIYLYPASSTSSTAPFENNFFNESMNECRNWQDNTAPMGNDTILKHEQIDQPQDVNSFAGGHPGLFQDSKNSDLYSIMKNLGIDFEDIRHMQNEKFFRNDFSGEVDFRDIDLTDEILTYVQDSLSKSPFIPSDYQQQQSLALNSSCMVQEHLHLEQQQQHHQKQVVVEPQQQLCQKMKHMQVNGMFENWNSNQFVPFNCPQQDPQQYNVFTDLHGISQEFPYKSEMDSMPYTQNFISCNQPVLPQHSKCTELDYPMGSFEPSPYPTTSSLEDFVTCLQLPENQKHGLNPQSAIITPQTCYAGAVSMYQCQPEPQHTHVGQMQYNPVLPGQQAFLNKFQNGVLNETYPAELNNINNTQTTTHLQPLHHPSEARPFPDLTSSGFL

CCOP(=S)(OCC)SCn1nnc2ccccc2c1=O
inactive: [4]
active: [1] 54.5 µM | [2] 43.6 µM | [3] 3.06 µM | [5] 43.6 µM

O=[Se]=O
active: [3] 8.58 µM
inactive: [1] | [6] | [7] | [4] | [8] | [9] | [10] | [11] | [5] | [12] | [13] | [14]

C=C(C#N)CCC#N
inactive: [15] | [16] | [17] | [6] | [7] | [4] | [8] | [9] | [5] | [18] | [13]

Cl/C=C\C[N+]12CN3CN(CN(C3)C1)C2
inactive: [15] | [16] | [7] | [4] | [8] | [9] | [11] | [5] | [13] | [14]

COC1=CC(=O)O[C@@H](CCc2ccccc2)C1
inactive: [16] | [2] | [7] | [4] | [8] | [9] | [19] | [10] | [20] | [5] | [18] | [13]

CC1Sc2c(C(=O)O)c(=O)c3cc(F)c(N4CCNCC4)cc3n21 (stereo not given)
inactive: [2] | [7] | [4] | [8] | [9] | [19] | [20] | [11] | [5] | [18] | [13]

O=C(N[C@H](c1ccccc1)[C@@H]1CN2CCC1CC2)c1c(Cl)ccc(C(F)(F)F)c1Cl
inactive: [2] | [8] | [10] | [13]
active: [16] 39.2 µM | [6] 4.97 µM | [7] 49.3 µM | [9] 78.8 µM | [5] 70.2 µM

O=C(O)C(F)(F)C(F)(F)C(F)(F)C(F)(F)C(F)(F)C(F)(F)C(F)(F)C(F)(F)C(F)(F)F
inactive: [16] | [17] | [7] | [4] | [8] | [19] | [10] | [20] | [5] | [18]
active: [3] 24.3 µM

CC1CC(CC2CCC(N)C(C)C2)CCC1N (stereo not given)
inactive: [17] | [2] | [7] | [4] | [8] | [9] | [19] | [20] | [13]

Sc1ccccc1Cl
inactive: [7] | [4] | [8] | [9] | [19] | [10] | [20] | [11] | [5] | [18] | [13] | [14]

Cc1ccc(-c2c(Cl)nc(C#N)n2S(=O)(=O)N(C)C)cc1
inactive: [15] | [16] | [17] | [4] | [5] | [18] | [13]

O=S(=O)(O)C(F)(F)C(F)(F)C(F)(F)C(F)(F)F
inactive: [15] | [17] | [7] | [8] | [9]
